According to PubChem BioAssay AID1159580 (chemical genetic matrix, 2015):
Out of some 5,500 compounds screened, about 2,000 (36%) were called active. Not shown: some 18% with an inconclusive outcome. Cut-off read from the data, not from the text of the source: active = normalized growth mostly below about 0.91 (no sharp cut-off); inconclusive = no clear call, values can overlap the other calls; inactive = mostly above about 0.92. This is one part of the list.

Assay: chemical genetic growth profiling, strain panel (AID 1159580);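 note: tested at 20 µM; growth read once vehicle control cultures reached saturation at 30 °C; 1 = growth at the plate median or of vehicle wells; lower values mean less growth of the strain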
Settings: growth OD

Measured: normalized growth

Cc1ccc(C(=O)c2ccc(CC(=O)O)n2C)cc1
inactive: S. cerevisiae deletion strains, locus YJR075W, strain HOC1, active compounds read low 1.02 | S. cerevisiae deletion strains, locus YKL009W, strain mrt4, active compounds read low 0.958 | S. cerevisiae deletion strains, locus YKL068W, active compounds read low 0.99 | S. cerevisiae deletion strains, locus YKL085W, strain MDH1 (second series), active compounds read low 0.98 | S. cerevisiae deletion strains, locus YKL085W, strain MDH1, active compounds read low 0.98 | S. cerevisiae deletion strains, locus YKL160W, strain elf1, active compounds read low 1.01 | S. cerevisiae deletion strains, locus YKL190W, strain CNB1, active compounds read low 0.996 | S. cerevisiae deletion strains, locus YKR001C, strain vps1, active compounds read low 0.946 | S. cerevisiae deletion strains, locus YKR026C, strain gcn3, active compounds read low 1.01 | S. cerevisiae deletion strains, locus YKR091W, strain srl3, active compounds read low 1 | S. cerevisiae deletion strains, locus YLL001W, strain dnm1, active compounds read low 0.981 | S. cerevisiae deletion strains, locus YLL026W, active compounds read low 1.01 | S. cerevisiae deletion strains, locus YLL041C, strain sdh2, active compounds read low 1 | S. cerevisiae deletion strains, locus YLR027C, strain aat2, active compounds read low 1.02 | S. cerevisiae deletion strains, locus YLR039C, strain RIC1, active compounds read low 0.996 | S. cerevisiae deletion strains, locus YLR058C, strain SHM2, active compounds read low 1 | S. cerevisiae deletion strains, locus YLR102C, strain apc9, active compounds read low 0.973 | S. cerevisiae deletion strains, locus YLR113W, strain HOG1, active compounds read low 0.991 | S. cerevisiae deletion strains, locus YLR221C, strain rsa3, active compounds read low 0.971 | S. cerevisiae deletion strains, locus YLR258W, strain gsy2, active compounds read low 1.01 | S. cerevisiae deletion strains, locus YLR262C, strain YPT6 (second series), active compounds read low 0.994 | S. cerevisiae deletion strains, locus YLR262C, strain YPT6, active compounds read low 1 | S. cerevisiae deletion strains, locus YLR268W, strain sec22, active compounds read low 0.918 | S. cerevisiae deletion strains, locus YLR320W, strain mms22, active compounds read low 0.958 | S. cerevisiae deletion strains, locus YLR330W, strain CHS5, active compounds read low 1 | S. cerevisiae deletion strains, locus YLR342W, strain FKS1 (second series), active compounds read low 0.997 | S. cerevisiae deletion strains, locus YLR342W, strain FKS1, active compounds read low 1.02 | S. cerevisiae deletion strains, locus YLR357W, strain rsc2, active compounds read low 1.02 | S. cerevisiae deletion strains, locus YLR370C, strain arc18, active compounds read low 1 | S. cerevisiae deletion strains, locus YLR371W, strain rom2, active compounds read low 0.978 | S. cerevisiae deletion strains, locus YLR384C, strain iki3, active compounds read low 1.01 | S. cerevisiae deletion strains, locus YLR418C, strain cdc73, active compounds read low 0.968 | S. cerevisiae deletion strains, locus YML016C, strain PPZ1, active compounds read low 1.01 | S. cerevisiae deletion strains, locus YML032C, strain rad52, active compounds read low 0.969 | S. cerevisiae deletion strains, locus YML120C, strain ndi1, active compounds read low 0.982 | S. cerevisiae deletion strains, locus YML124C, strain tub3, active compounds read low 0.981 | S. cerevisiae deletion strains, locus YMR058W, strain fet3, active compounds read low 1.02 | S. cerevisiae deletion strains, locus YMR078C, strain ctf18, active compounds read low 0.97 | S. cerevisiae deletion strains, locus YMR125W, strain sto1, active compounds read low 1.01 | S. cerevisiae deletion strains, locus YMR129W, active compounds read low 1.02 | S. cerevisiae deletion strains, locus YMR205C, strain PFK2, active compounds read low 1.01 | S. cerevisiae deletion strains, locus YMR223W, strain ubp8, active compounds read low 0.979 | S. cerevisiae deletion strains, locus YMR231W, strain pep5, active compounds read low 1.01 | S. cerevisiae deletion strains, locus YMR307W, strain GAS1, active compounds read low 0.991 | S. cerevisiae deletion strains, locus YNL067W, strain RPL9B, active compounds read low 1 | S. cerevisiae deletion strains, locus YNL071W, strain lat1, active compounds read low 1.02 | S. cerevisiae deletion strains, locus YNL153C, strain GIM3, active compounds read low 1 | S. cerevisiae deletion strains, locus YNL183C, strain NPR1, active compounds read low 0.928 | S. cerevisiae deletion strains, locus YNL209W, strain ssb2, active compounds read low 1.02 | S. cerevisiae deletion strains, locus YNL233W, strain BNI4, active compounds read low 1 | S. cerevisiae deletion strains, locus YNL248C, strain rpa49, active compounds read low 1.02 | S. cerevisiae deletion strains, locus YNL250W, strain rad50, active compounds read low 0.987 | S. cerevisiae deletion strains, locus YNL271C, strain bni1, active compounds read low 0.968 | S. cerevisiae deletion strains, locus YNL298W, strain CLA4, active compounds read low 0.95 | S. cerevisiae deletion strains, locus YNL307C, strain MCK1, active compounds read low 0.956 | S. cerevisiae deletion strains, locus YNL322C, strain KRE1 (second series), active compounds read low 1.03 | S. cerevisiae deletion strains, locus YNL322C, strain KRE1, active compounds read low 1 | S. cerevisiae deletion strains, locus YNR049C, strain mso1, active compounds read low 1 | S. cerevisiae deletion strains, locus YNR052C, strain pop2, active compounds read low 0.978 | S. cerevisiae deletion strains, locus YOL006C, strain TOP1, active compounds read low 0.969 | S. cerevisiae deletion strains, locus YOL012C, strain htz1 0.918 | S. cerevisiae deletion strains, locus YOL147C, strain pex11, active compounds read low 0.974 | S. cerevisiae deletion strains, locus YOR001W, strain rrp6, active compounds read low 0.975 | S. cerevisiae deletion strains, locus YOR061W, strain CKA2, active compounds read low 1 | S. cerevisiae deletion strains, locus YOR069W, strain VPS5, active compounds read low 0.997 | S. cerevisiae deletion strains, locus YOR070C, strain gyp1, active compounds read low 1.02 | S. cerevisiae deletion strains, locus YOR080W, strain dia2, active compounds read low 1.02 | S. cerevisiae deletion strains, locus YOR083W, strain WHI5, active compounds read low 0.974 | S. cerevisiae deletion strains, locus YOR106W, strain vam3, active compounds read low 1.04 | S. cerevisiae deletion strains, locus YOR136W, strain idh2, active compounds read low 0.989 | S. cerevisiae deletion strains, locus YOR144C, strain elg1, active compounds read low 0.979 | S. cerevisiae deletion strains, locus YOR184W, strain ser1, active compounds read low 0.956 | S. cerevisiae deletion strains, locus YOR231W, strain MKK1, active compounds read low 0.987 | S. cerevisiae deletion strains, locus YOR265W, strain rbl2, active compounds read low 1.01 | S. cerevisiae deletion strains, locus YOR270C, strain vph1, active compounds read low 0.934 | S. cerevisiae deletion strains, locus YOR290C, strain snf2, active compounds read low 1.01 | S. cerevisiae deletion strains, locus YOR316C, strain cot1, active compounds read low 0.974 | S. cerevisiae deletion strains, locus YPL051W, strain arl3, active compounds read low 1.01 | S. cerevisiae deletion strains, locus YPL055C, strain LGE1, active compounds read low 1.02 | S. cerevisiae deletion strains, locus YPL078C, strain atp4, active compounds read low 0.995 | S. cerevisiae deletion strains, locus YPL106C, strain sse1, active compounds read low 1.03 | S. cerevisiae deletion strains, locus YPL240C, strain hsp82, active compounds read low 1.03 | S. cerevisiae deletion strains, locus YPL241C, strain CIN2, active compounds read low 1 | S. cerevisiae deletion strains, locus YPL256C, strain CLN2, active compounds read low 0.969 | S. cerevisiae deletion strains, locus YPR119W, strain clb2, active compounds read low 0.975 | S. cerevisiae deletion strains, locus YPR141C, strain kar3, active compounds read low 0.985 | S. cerevisiae deletion strains, locus YPR163C, strain tif3, active compounds read low 0.984 | S. cerevisiae deletion strains, locus YPR167C, strain met16, active compounds read low 0.973 | S. cerevisiae deletion strains, strain wtn01, active compounds read low 0.973 | S. cerevisiae strains, strain wild type, active compounds read low 1
